Measurements reported in PubChem BioAssay (NCI).
About 79,000 compounds went through this panel and 15% of them were active in at least one assay; those are over-represented in the sample as a whole. Unmarked numbers belong to inactive results. Activity calls are given as the source filed them. Rule as the data show it: active = growth inhibition above about 70%; inactive = the rest.

Legend:
[1] = NCI Yeast Anticancer Drug Screen. Data for the rad52 strain (AID 147);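 also: 0% = growth of vehicle-treated control cultures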; conditions: S. cerevisiae rad52 mutant growth inhibition, stronger effect = higher value
Procedure, shortened: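 Read-out: growth inhibition versus vehicle-treated controls. Cells were a DNA repair-deficient yeast strain treated with compounds.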

[2] = NCI Yeast Anticancer Drug Screen. Data for the wt1 strain (AID 149);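 also: 0% = growth of vehicle-treated wt1 cultures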; conditions: S. cerevisiae wt1 strain (SPY 50644) growth inhibition, stronger effect = higher value
Procedure, shortened: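 Yeast wt1 strain exposed to compounds; growth inhibition measured relative to vehicle-treated controls.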

[3] = NCI Yeast Anticancer Drug Screen. Data for the rad50EPP+ strain (AID 151);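 also: 0% = growth of vehicle-treated control cultures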; conditions: S. cerevisiae rad50 mutant strain, stronger effect = higher value
Procedure, shortened: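 Growth inhibition read against vehicle controls in rad50EPP+ yeast, a strain altered in DNA damage repair, after compound exposure.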

[4] = NCI Yeast Anticancer Drug Screen. Data for the mgt1 strain (AID 153); conditions: S. cerevisiae mgt1 mutant growth inhibition, stronger effect = higher value
Procedure, shortened: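 mgt1 yeast grown with test compound; read-out is growth inhibition versus vehicle-treated cultures.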

[5] = NCI Yeast Anticancer Drug Screen. Data for the rad50 strain (AID 155);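 also: 0% = growth of vehicle-only cultures of the same strain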; conditions: S. cerevisiae rad50 strain growth inhibition, stronger effect = higher value
Procedure, shortened: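 Yeast carrying a defined DNA repair defect were exposed to test compounds, and growth was compared with vehicle-treated controls to give percent inhibition.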

[6] = NCI Yeast Anticancer Drug Screen. Data for the mec2-1 strain (AID 157); conditions: S. cerevisiae mec2-1 strain, stronger effect = higher value
Procedure, shortened: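 Yeast mec2-1 mutant treated with compound. Readout: growth inhibition vs vehicle controls.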

[7] = NCI Yeast Anticancer Drug Screen. Data for the rad14 strain (AID 159);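 also: 0% = growth of vehicle-treated control cultures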; conditions: S. cerevisiae rad14 strain growth inhibition, stronger effect = higher value
Procedure, shortened: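 Yeast cells carrying a defined DNA-repair defect were exposed to compounds, and growth inhibition was calculated relative to vehicle-treated control cultures.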

[8] = NCI Yeast Anticancer Drug Screen. Data for the sgs1 mgt1 strain (AID 161);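 also: 0% = growth of cultures given vehicle only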; conditions: S. cerevisiae sgs1 mgt1 strain, stronger effect = higher value
Procedure, shortened: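 Mutant yeast exposed to compound; growth scored against vehicle-only wells.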

[9] = NCI Yeast Anticancer Drug Screen. Data for the CLN2oe strain (AID 163);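 also: 0% = growth of vehicle-only control cultures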; conditions: S. cerevisiae CLN2oe strain, stronger effect = higher value
Procedure, shortened: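 Read-out: yeast growth inhibition, expressed relative to vehicle-only controls. The strain bears an engineered cell-cycle alteration.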

[10] = NCI Yeast Anticancer Drug Screen. Data for the cln2 rad14 strain (AID 165);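 also: 0% = growth equal to vehicle treated cultures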; conditions: S. cerevisiae cln2 rad14 strain, stronger effect = higher value
Procedure, shortened: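 cln2 rad14 yeast strain; compound exposure; growth inhibition read vs vehicle controls.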

[11] = NCI Yeast Anticancer Drug Screen. Data for the bub3 strain (AID 167); conditions: S. cerevisiae bub3 mutant strain, stronger effect = higher value
Procedure, shortened: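 Compounds were applied to a genetically altered yeast strain carrying a cell-cycle control defect. Growth inhibition was scored against vehicle-treated controls.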

[12] = NCI Yeast Anticancer Drug Screen. Data for the wt2 strain (AID 169);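 also: 0% = growth of vehicle-treated yeast cultures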; conditions: S. cerevisiae wt2 strain growth inhibition, stronger effect = higher value
Procedure, shortened: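 Read-out: growth inhibition versus vehicle-treated control cultures after compound exposure of the yeast strain.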

[13] = NCI Yeast Anticancer Drug Screen. Data for the mlh1 strain (AID 171);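 also: 0% = growth of vehicle-treated control cultures of the same strain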; conditions: S. cerevisiae mlh1 strain growth inhibition, stronger effect = higher value
Procedure, shortened: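 Read-out: growth inhibition versus vehicle controls. Strain: engineered yeast with a defined DNA repair or cell cycle defect, compound-treated.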

[14] = NCI Yeast Anticancer Drug Screen. Data for the sgs1 strain (AID 173);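 also: 0% = growth of vehicle-only control cultures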; conditions: S. cerevisiae sgs1 mutant, stronger effect = higher value
Procedure, shortened: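 Read-out: yeast growth inhibition relative to vehicle controls, following compound exposure of a strain with a defined DNA repair/cell cycle alteration.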

[15] = NCI Yeast Anticancer Drug Screen. Data for the mlh1 rad18 strain (AID 175); conditions: S. cerevisiae mlh1 rad18 strain growth inhibition, stronger effect = higher value
Procedure, shortened: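 Yeast w/ defined DNA-repair lesions; compound exposure; growth vs vehicle controls → % inhibition.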

[16] = at 5.0 µM (retest, dose inferred, filed as 0.5)
[17] = at 50.0 µM (retest, dose inferred, filed as 5.0)

Compound: CCOC(=O)c1cc([N+](=O)[O-])cc([N+](=O)[O-])c1Sc1ncnc2nc[nH]c12
- growth inhibition ([1]; at 1.2 µM): 13%
- growth inhibition ([1]; at 3.7 µM): 2%
- growth inhibition ([1]; at 11.0 µM): 11%
- growth inhibition ([1]; at 33.0 µM): 62%
- growth inhibition ([1]; at 100.0 µM): 95% (active)
- growth inhibition ([2]; at 1.2 µM): -29%
- growth inhibition ([2]; at 3.7 µM): -44%
- growth inhibition ([2]; at 11.0 µM): -32%
- growth inhibition ([2]; at 33.0 µM): 50%
- growth inhibition ([2]; at 100.0 µM): 97% (active)
- growth inhibition ([3]; at 1.2 µM): -6%
- growth inhibition ([3]; at 3.7 µM): -11%
- growth inhibition ([3]; at 11.0 µM): 13%
- growth inhibition ([3]; at 33.0 µM): 62%
- growth inhibition ([3]; at 100.0 µM): 82% (active)
- growth inhibition ([4]; at 1.2 µM): -17%
- growth inhibition ([4]; at 3.7 µM): -18%
- growth inhibition ([4]; at 11.0 µM): -8%
- growth inhibition ([4]; at 33.0 µM): 83% (active)
- growth inhibition ([4]; at 100.0 µM): 98% (active)
- growth inhibition ([5]; at 1.2 µM): -15%
- growth inhibition ([5]; at 3.7 µM): -15%
- growth inhibition [5, 16]: 36%
- growth inhibition ([5]; at 11.0 µM): 1%
- growth inhibition ([5]; at 33.0 µM): 68%
- growth inhibition [5, 17]: 75% (active)
- growth inhibition ([5]; at 50.0 µM): 36%
- growth inhibition ([5]; at 100.0 µM): 96% (active)
- growth inhibition ([6]; at 1.2 µM): -33%
- growth inhibition ([6]; at 3.7 µM): -28%
- growth inhibition [6, 16]: 22%
- growth inhibition ([6]; at 11.0 µM): -2%
- growth inhibition ([6]; at 33.0 µM): 65%
- growth inhibition [6, 17]: 69%
- growth inhibition ([6]; at 50.0 µM): 60%
- growth inhibition ([6]; at 100.0 µM): 97% (active)
- growth inhibition ([7]; at 1.2 µM): -30%
- growth inhibition ([7]; at 3.7 µM): -21%
- growth inhibition ([7]; at 11.0 µM): -9%
- growth inhibition ([7]; at 33.0 µM): 66%
- growth inhibition ([7]; at 100.0 µM): 97% (active)
- growth inhibition [8, 16]: 52%
- growth inhibition [8, 17]: 75% (active)
- growth inhibition ([8]; at 50.0 µM): 62%
- growth inhibition ([9]; at 1.2 µM): -19%
- growth inhibition ([9]; at 3.7 µM): -33%
- growth inhibition ([9]; at 11.0 µM): -23%
- growth inhibition ([9]; at 33.0 µM): 54%
- growth inhibition ([9]; at 100.0 µM): 97% (active)
- growth inhibition [10, 16]: 5%
- growth inhibition [10, 17]: -16%
- growth inhibition ([10]; at 50.0 µM): 77.2% (active)
- growth inhibition ([11]; at 1.2 µM): -26%
- growth inhibition ([11]; at 3.7 µM): -12%
- growth inhibition [11, 16]: 38%
- growth inhibition ([11]; at 11.0 µM): -11%
- growth inhibition ([11]; at 33.0 µM): 70% (active)
- growth inhibition [11, 17]: 70% (active)
- growth inhibition ([11]; at 50.0 µM): 59.5%
- growth inhibition ([11]; at 100.0 µM): 96% (active)
- growth inhibition ([12]; at 1.2 µM): -29%
- growth inhibition ([12]; at 3.7 µM): -22%
- growth inhibition ([12]; at 11.0 µM): -24%
- growth inhibition ([12]; at 33.0 µM): 18%
- growth inhibition ([12]; at 100.0 µM): 96% (active)
- growth inhibition ([13]; at 1.2 µM): -31%
- growth inhibition ([13]; at 3.7 µM): 2%
- growth inhibition ([13]; at 11.0 µM): 2%
- growth inhibition ([13]; at 33.0 µM): 85% (active)
- growth inhibition ([13]; at 100.0 µM): 97% (active)
- growth inhibition ([14]; at 1.2 µM): -11%
- growth inhibition ([14]; at 3.7 µM): -5%
- growth inhibition ([14]; at 11.0 µM): 2%
- growth inhibition ([14]; at 33.0 µM): 74% (active)
- growth inhibition ([14]; at 100.0 µM): 96% (active)
- growth inhibition [15, 16]: 42%
- growth inhibition [15, 17]: 89% (active)
- growth inhibition ([15]; at 50.0 µM): 78.5% (active)
